Here are results for 29 compounds from PubChem BioAssay AID588676 (Johns Hopkins Ion Channel Center, 2011).

Structures are written as SMILES. Screen size: about 310,000 compounds; about 3,900 (1.3%) were called active.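 Rule for the calls: active = calcium-response B-score plate-corrected more than 3 library SD below zero, starting fluorescence within 5 deviations, no agonist response on first addition; inactive = the rest.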 What follows is part of a selection rich in actives, with near analogues and random picks from the rest.

Sequence of Mas-related G-protein coupled receptor member X1 (Homo sapiens) (Q96LB2 whole entry, looked up): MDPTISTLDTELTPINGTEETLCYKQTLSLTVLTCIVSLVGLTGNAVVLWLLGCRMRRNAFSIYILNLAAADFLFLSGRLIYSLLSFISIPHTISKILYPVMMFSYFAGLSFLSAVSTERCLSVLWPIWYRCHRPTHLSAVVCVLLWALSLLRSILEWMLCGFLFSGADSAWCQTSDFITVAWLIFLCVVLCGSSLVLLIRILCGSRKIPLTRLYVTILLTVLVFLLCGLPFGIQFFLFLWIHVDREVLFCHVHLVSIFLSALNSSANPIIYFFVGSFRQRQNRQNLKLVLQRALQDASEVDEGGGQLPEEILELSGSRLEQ

The assay addresses Mas-related G-protein coupled receptor member X1 (Homo sapiens) (UniProt Q96LB2). In words: blockade of BAM8-22-evoked MrgX1 calcium response – HEK293 cells, Fluo-4 calcium flux, primary screen (AID 588676).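 For B-score: peak minus trough fluorescence over baseline after final BAM8-22 challenge near maximal dose.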 The note with it: Fluo-4, BAM8-22 antagonism, at 10 µM; active compounds read low. In general terms: Calcium assays in cells follow changes in intracellular calcium, usually with a dye or a luminescent sensor.
As to `CCOC(=O)Nc1ccc2c(c1)N(C(=O)CN1CCN3CCCC3C1)c1ccccc1CC2` (centres undefined), the B-score entry is “inactive”. To `Oc1cc(O)c2c(c1)OC(c1ccc(O)c(O)c1)C(O)C2` (centres undefined) belongs “inactive”. The entry for `CN(c1ccccc1)S(=O)(=O)c1ccc(Cl)c(C(=O)OCC(=O)N2CCOCC2)c1` is “inactive”; for `O=C(CSc1ncccn1)NCCc1ccccc1` it is “inactive”; for `O=C(CCN1C(=O)[C@H]2CC=CC[C@H]2C1=O)NCc1nc(-c2ccccc2)no1` it is “inactive”. To `Cc1ccc(CCC(=O)Nc2ncc(Cc3cc(Cl)ccc3Cl)s2)o1` belongs “inactive”; to `O=C(Nc1ccc(Cl)cc1)C1c2cccc[n+]2CC(=O)N1Cc1ccc2c(c1)OCO2` (centres undefined), -6.48 (active); to `Nc1nc(-c2sc3nc4c(cc3c2N)CCCC4)nc(N2CCOCC2)n1`, “inactive”.

As to `Cc1nnc(SCC(=O)N2CCOCC2)[nH]c1=O`, the B-score entry was “inactive”. The figure for `Cc1cccc(-n2c(Cc3cc(=O)[nH]c(=O)[nH]3)nnc2SC(C)C)c1` is -6.63 (active). The entry for `COc1ccccc1N(CC(=O)NC1CCCC1)C(=O)C1(C)CC(=O)N=C2C=CC(C)=CN21` (centres undefined) is “inactive”. Regarding `CC(=O)N1CCN(C(=O)c2cc(-c3ccc(Cl)s3)nc3ccccc23)CC1`, the B-score entry is “inactive”.

For `O=C1CSC(=S)N1c1ccc(Cl)c(Cl)c1`, the B-score entry is “inactive”. The entry for `CCOc1ccc(CCNC(=O)Nc2ccccc2)cc1OCC` is “inactive”. The entry for `CCOC(=O)CNC(=O)CSc1ncccc1-c1nc2ccccc2[nH]1` is “inactive”; for `O=C(NCCc1ccc(Cl)cc1)C1CC(=O)N(C2CCCCC2)C1` (centres undefined) it is “inactive”; for `Cc1ccccc1N1CCN(S(=O)(=O)c2ccc3ccccc3c2)CC1` it is “inactive”. The entry for `O=C(Cc1ccccc1)Nc1cccc(NC(=O)c2ccccc2)c1` is “inactive”; for `CCOc1ccc(NC(=O)Nc2ccc(N(C)C(C)=O)cc2)cc1` it is “inactive”. As for `COc1cc(/C=C2/SC(=S)N(Cc3ccccc3)C2=O)cc(OC)c1O`, the B-score is -7.51 (active). The entry for `O=S(=O)(CCc1nc2ccccc2o1)c1ccc(Cl)cc1` is “inactive”; for `CCOC(=O)CSc1nnc(-c2ccc([N+](=O)[O-])cc2)o1` it is “inactive”. For `c1ccc(-c2cc3c(NCC4COc5ccccc5O4)ncnc3s2)cc1` (centres undefined), the B-score entry was “inactive”. To `O=C(CCn1ccc([N+](=O)[O-])n1)Nc1nccs1` belongs -5.19 (active); to `Cc1ccc(Nc2cc(C)nc3c(C)ccc([N+](=O)[O-])c23)cc1`, “inactive”; to `Nc1[nH][nH]c(=O)c1N=Nc1ccc2c(c1)OCO2`, “inactive”. The figure for `COc1ccc(C(=O)CSc2n[nH]c(N)n2)cc1` is -4.92 (active). The entry for `Cc1ccc2cc(/C=N/NC(=O)[C@@H]3CCCN3)c(Cl)nc2c1` is “inactive”. Consider `COc1ccc(-n2c(SCC(=O)NCc3ccco3)nnc2-c2c[nH]c3ccccc23)cc1`, for which the B-score was -6.52 (active).
